The target of this assay is High affinity choline transporter 1 (Homo sapiens) (UniProt Q9GZV3). As to the kind of experiment: human choline transporter potentiators, potency – cell-based, 10-point CRC, membrane potential dye, dose response (AID 602376). To be noted: HEK293-CHT, choline-induced membrane potential dye, cells express CHT LV-AA mutant; series mostly up to 67 µM.

Potency and affinity values are given separately. Inconclusive results are not listed. Entries that show only a call come without a potency. Active and inactive are the calls of the source.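 The calls were made as follows: active = raises choline transporter activity at one or more tested doses and gives a fitted dose-response curve; inconclusive = no clear call, values can overlap the other calls; inactive = no choline transporter activation at any dose, or no curve.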

Chain of High affinity choline transporter 1 (Homo sapiens) (Q9GZV3 whole entry, looked up): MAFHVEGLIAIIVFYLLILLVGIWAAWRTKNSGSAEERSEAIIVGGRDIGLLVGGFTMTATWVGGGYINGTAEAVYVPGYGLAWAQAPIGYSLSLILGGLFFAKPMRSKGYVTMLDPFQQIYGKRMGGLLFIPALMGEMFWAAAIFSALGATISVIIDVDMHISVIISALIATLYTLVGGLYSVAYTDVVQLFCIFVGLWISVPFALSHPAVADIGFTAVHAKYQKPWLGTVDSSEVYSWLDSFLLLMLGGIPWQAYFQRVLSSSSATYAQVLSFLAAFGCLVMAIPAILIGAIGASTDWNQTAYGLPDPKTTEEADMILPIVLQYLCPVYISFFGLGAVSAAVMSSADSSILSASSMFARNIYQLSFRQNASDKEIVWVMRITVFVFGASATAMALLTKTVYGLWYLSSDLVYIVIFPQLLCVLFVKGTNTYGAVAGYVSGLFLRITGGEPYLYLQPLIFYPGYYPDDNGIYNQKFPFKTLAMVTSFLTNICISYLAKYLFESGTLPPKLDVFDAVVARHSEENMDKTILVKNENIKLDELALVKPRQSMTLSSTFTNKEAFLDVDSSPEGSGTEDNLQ

With `CCCOC(=O)c1ccc(-[n+]2c(-c3ccccc3)cc(-c3ccccc3)cc2-c2ccccc2)cc1`, the result was inactive.

As for `CCCCCn1c(=O)c(C(=O)NCc2ccncc2)c(O)c2ccccc21`, the result was inactive. The result for `COc1ccc(C2NCc3ccc4c(c3-n3cccc32)OCO4)cc1O` (stereo not drawn) reads “inactive”.

The record behind these values is PubChem BioAssay AID602376 (Johns Hopkins Ion Channel Center, 2012).
